Compound activity: PubChem BioAssay, several laboratories
ANO1 activ – activators or potentiators of mouse TMEM16A chloride channel; Q8BHY3; HEK293 TMEM16A/YFP-H148Q/I152L, iodide quench fluorescence; stronger effect = lower value; B-score at 10 µM; 0.3% of 340,000 active; AID 623877;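 active = fluorescence-ratio B-score plate-corrected deviation score at least 3 library SD below zero, with starting fluorescence score within 5 deviations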;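 note: channel opened by trigger with iodide after compound preincubation; score built on the fluorescence ratio of max minus min over baseline; more negative score means more quench and so TMEM16A activation or potentiation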
Target sequence (Q8BHY3 whole entry, looked up): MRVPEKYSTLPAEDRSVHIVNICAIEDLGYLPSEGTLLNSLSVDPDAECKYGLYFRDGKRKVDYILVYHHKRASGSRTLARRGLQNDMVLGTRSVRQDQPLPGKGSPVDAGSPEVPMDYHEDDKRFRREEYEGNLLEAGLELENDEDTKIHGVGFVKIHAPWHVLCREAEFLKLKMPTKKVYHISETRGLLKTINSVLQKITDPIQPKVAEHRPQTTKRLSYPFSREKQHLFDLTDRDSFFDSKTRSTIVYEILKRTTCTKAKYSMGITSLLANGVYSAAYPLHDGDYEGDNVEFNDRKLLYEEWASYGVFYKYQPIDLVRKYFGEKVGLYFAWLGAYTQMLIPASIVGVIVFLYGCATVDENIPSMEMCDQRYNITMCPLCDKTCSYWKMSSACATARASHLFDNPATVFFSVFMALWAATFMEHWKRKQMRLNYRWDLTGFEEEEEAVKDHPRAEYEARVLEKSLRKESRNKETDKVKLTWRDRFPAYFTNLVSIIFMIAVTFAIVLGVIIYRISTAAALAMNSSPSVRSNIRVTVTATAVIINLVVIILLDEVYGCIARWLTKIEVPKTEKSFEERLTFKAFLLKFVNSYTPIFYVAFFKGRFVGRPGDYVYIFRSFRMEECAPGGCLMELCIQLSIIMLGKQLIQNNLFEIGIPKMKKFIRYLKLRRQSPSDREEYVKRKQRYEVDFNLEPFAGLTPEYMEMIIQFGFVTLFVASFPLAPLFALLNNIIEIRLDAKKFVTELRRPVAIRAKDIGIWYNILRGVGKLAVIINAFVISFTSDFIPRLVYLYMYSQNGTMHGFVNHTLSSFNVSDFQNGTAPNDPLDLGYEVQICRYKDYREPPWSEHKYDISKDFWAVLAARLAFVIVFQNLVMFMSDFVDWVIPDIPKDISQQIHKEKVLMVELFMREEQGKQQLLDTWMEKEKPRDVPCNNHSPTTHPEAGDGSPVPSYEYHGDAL
TMEM16A inh – inhibitors of mouse TMEM16A calcium-activated chloride channel. Q8BHY3. HEK293 TMEM16A/YFP iodide influx fluorescence, ionomycin. AID 588511. 1.2% of 310,000 active. normalized B-score (activity score, 25-100; higher = stronger inhibition) at 10 µM;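 active = ratio plate-corrected score three or more library SD toward inhibition, starting fluorescence score within five deviations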;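 note: score derived from kinetic fluorescence span divided by baseline fluorescence per well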
CRFBP-R2 block – blocks CRF-induced signaling of the CRF-BP/CRF-R2 complex; HEK293 CRF-R2/CRF-BP, CRF-induced calcium fluorescence; inhibition, % at 11.8 µM; 0.59% of 350,000 active; AID 588475;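 active = inhibition of the ligand-induced calcium signal above about 50% at the single tested concentration, limit read from the data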
CRFBP-R2 agonist – CRF-BP/CRF-R2 complex agonism | 0.46% of 350,000 active | activation, % at 13.2 µM | HEK293 CRF-R2/CRF-BP, calcium dye fluorescence (FLIPR); percent of saturating CRF peptide response;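 active = activation of at least 50%, plus an integration ratio under a set limit after plate pattern correction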
GRIN3A LBD mod – modulates the human NR3A ligand-binding domain. NR3A LBD differential scanning fluorimetry, Tm shift; 0% = protein alone, 100% = glycine-bound protein. 2.5% of 340,000 active. Tm shift relative to glycine control, % at 25 µM;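 active = melting temperature shift of at least 10% of the positive control shift, at one fixed dose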
MPTP block – inhibitors of mitochondrial permeability transition pore. AID 602449. 1.4% of 360,000 active. isolated mouse mitochondria, Ca2+ swelling absorbance, 30 min. inhibition, % at 10 µM;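 active = inhibition of 50% or more, scaled per plate between neutral and stimulator controls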
TMEM16A reconf – re-confirmation of mouse TMEM16A chloride channel inhibitors; shares compounds with TMEM16A inh; HEK293 TMEM16A/YFP-H148Q, iodide quench fluorescence; ionomycin added to raise cell calcium; inhibition, % at 10 µM; 39% of 2,300 active; AID 652189;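 active = mean duplicate percent inhibition, scaled so buffer wells are 0 and the reference blocker 100, over three buffer SD above buffer mean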
TMEM16A Ca cntr – counter-screen for TMEM16A inhibitors: effect on calcium mobilization. shares compounds with TMEM16A inh. TMEM16A/YFP HEK293, Fluo4 calcium mobilization. calcium response (% of ionomycin), % at 10 µM. 2% of 2,300 active;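 active = duplicate-averaged calcium signal over 20% of the ionomycin maximum, relative to buffer baseline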;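 note: each well's signal is peak minus trough fluorescence divided by its pre-addition baseline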
Parental YFP cnt – counter-screen for TMEM16A inhibitors: effect in parental YFP-HEK293 cells; shares compounds with TMEM16A inh; iodide YFP quench, ionomycin; YFP ratio F(max-min)/F0 at 10 µM; 2,300 tested, under 10 active;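 active = yellow fluorescent protein signal ratio exceeding the buffer control mean by over 5 SD of those controls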;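 note: ratio is mean of duplicate wells from kinetic YFP trace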
ClC-1 inh – blocks the rat ClC-1 voltage-dependent chloride channel; shares compounds with TMEM16A inh; 2,300 tested, under 10 active; ratio percent, % at 10 µM; CHO ClC-1-YFP, iodide influx fluorescence quench; iodide control reads 0, buffer control 100;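 active = duplicate-mean ratio percent above the mean of iodide-only control wells, which defines zero, plus 5 of their SD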;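 note: higher percent means stronger block of ClC-1 iodide influx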
Rh123 counter – Rhodamine 123 counter-screen of mitochondrial pore hits; shares compounds with MPTP block; isolated mitochondria, membrane potential, Rhodamine 123 fluorescence; inhibition, % at 10 µM; 78% of 5,000 active; in the data active = inhibition above about 22%
MPTP swell DR – MPTP inhibition, dose response swelling confirmation. shares compounds with MPTP block. isolated mitochondria swelling, absorbance. IC50, µM. 58% of 780 active. AID 651561; in the data active = IC50 below about 20 µM
MPTP cs DR – counter-screen for mitochondrial permeability transition pore inhibitors, dose response | shares compounds with MPTP block | isolated mitochondria counterscreen, fluorescence read-out | IC50, µM | 49% of 780 active | AID 651564; in the data active = IC50 below about 80 µM
Large screens that a line does not name were inactive (follow-up assays come after a bar, where shown). Rows were chosen to be rich in hits. Some 5.1% of all compounds tested hit in one or more screens of this group.

ClC(Cl)=C(c1ccc(Cl)cc1)c1ccc(Cl)cc1	MPTP block 77 | Rh123 counter inactive | MPTP swell DR inactive | MPTP cs DR 78
O=C(c1ccc(C(F)(F)F)cc1)C1CCCN(Cc2ccncc2)C1 (stereo unspecified)	TMEM16A inh 25, MPTP block 85.7 | TMEM16A reconf inactive | TMEM16A Ca cntr inactive | Parental YFP cnt inactive | ClC-1 inh inactive | Rh123 counter 47.8
O=C(COc1ccc(Cl)cc1)NCCc1cnc[nH]1	none
CCOc1ccc(-n2c(O)c(C=Nc3ccc(N(CC)CC)cc3)c(=O)[nH]c2=O)cc1	CRFBP-R2 agonist 101.7 | TMEM16A reconf 28.0% | TMEM16A Ca cntr inactive | Parental YFP cnt inactive | ClC-1 inh inactive
CCC1(C2=NCCN2)Cc2ccccc2O1 (stereo unspecified)	none
CCOC(=O)C(O)(c1ccc(NC(=S)NC(=O)c2ccc(Cl)cc2Cl)c(C)c1)C(F)(F)F (stereo unspecified)	TMEM16A inh 25, CRFBP-R2 agonist 113.9, MPTP block 86.7 | TMEM16A reconf 53.5% | TMEM16A Ca cntr inactive | Parental YFP cnt inactive | ClC-1 inh inactive | Rh123 counter 90.2
Cc1cc(C=O)c(C)n1C1CC1	none
CN1CCCN(c2ccc([N+](=O)[O-])nc2)CC1	none
CC(=O)O[C@@H]1CC[C@]2(C)C3CC[C@]4(C)C(=O)[C@H](O)CC4C3[C@@H](OC(C)=O)C[C@H]2C1 (stereo partly specified)	none (no result: TMEM16A inh)
Oc1cc(Cl)ccc1Oc1ccc(Cl)cc1Cl	TMEM16A inh 100, MPTP block 92 | TMEM16A reconf 70% | TMEM16A Ca cntr inactive | Parental YFP cnt inactive | ClC-1 inh inactive | Rh123 counter 99
COc1ccc(CC2NCC(O)C2OC(C)=O)cc1 (stereo unspecified)	none (no result: TMEM16A inh)
C=C1[C@H]2C[C@H]3[C@H]4N5C[C@]6(C)CCC[C@]47[C@H]([C@H]2O)[C@]3(C[C@]5(O)[C@H]67)[C@@H]1O	none
COc1cc2c(cc1OC)[C@H]1C(=O)c3ccc4c(c3O[C@H]1CO2)C[C@@H](C(C)(C)O)O4	none (no result: TMEM16A inh)
CC(=NCCc1c[nH]c2ccccc12)c1c(O)n(Cc2ccccc2)c(=O)[nH]c1=O	TMEM16A inh 25 | TMEM16A reconf inactive | TMEM16A Ca cntr 31.0% | Parental YFP cnt inactive | ClC-1 inh inactive
CCCCOc1ccc(CCN)cc1Cl	MPTP block 92 | Rh123 counter inactive | MPTP swell DR 6.6 | MPTP cs DR inactive
CCN1/C(=C\C=C\C2=[N+](CC)c3ccccc3C2(C)C)C(C)(C)c2ccccc21	CRFBP-R2 agonist 260, MPTP block active | Rh123 counter 84
CCCCOCCCn1c(N)c(C(=O)OCCOC)c2nc3ccccc3nc21	none
Oc1c(Cl)c(Cl)c(Cl)c(Cl)c1Cl	TMEM16A inh 100, CRFBP-R2 block 53.5, GRIN3A LBD mod 18.8, MPTP block 72.9 | TMEM16A reconf 17.0% | TMEM16A Ca cntr inactive | Parental YFP cnt inactive | ClC-1 inh inactive | Rh123 counter 88.2
CN1C(=O)C(=Cc2c(OCc3cnc(Cl)s3)ccc3ccccc23)C(=O)N(C)C1=O	none | TMEM16A reconf inactive | TMEM16A Ca cntr inactive | Parental YFP cnt inactive | ClC-1 inh inactive
N#CC(C#N)=NNc1ccc(-n2ccc(C(F)(F)F)n2)cc1	ANO1 activ -4.6, TMEM16A inh 100, CRFBP-R2 agonist 53, MPTP block 78 | Rh123 counter 82
CCCc1nc2ccc(Br)cc2c(=O)n1-c1ccc([N+](=O)[O-])c(C(F)(F)F)c1	TMEM16A inh 100, MPTP block 94 | Rh123 counter 79
CN(C)c1ccc(/C=C/c2cc[n+](C)c3ccccc23)cc1	MPTP block 75 (no result: TMEM16A inh) | Rh123 counter 66
CN(C)c1ccc(/C=C/C=C/c2sc3ccccc3[n+]2C)cc1	MPTP block 57 | Rh123 counter 65
CC12CC(O)C3C(CCC4=CC(=O)CCC43C)C1CCC2=O (stereo unspecified)	none (no result: TMEM16A inh)
Cc1cc(-c2cc(C)c(N)c(C)c2)cc(C)c1N	none (no result: TMEM16A inh)
CCN(CC)c1ccc(N=Cc2c(O)n(-c3ccccc3)c(=O)[nH]c2=O)cc1	none | TMEM16A reconf inactive | TMEM16A Ca cntr inactive | Parental YFP cnt inactive | ClC-1 inh inactive
O=P(Oc1ccccc1)(N1CCOCC1)N1CCOCC1	none (no result: TMEM16A inh)
O=C(c1cc(C(=O)NCc2ccccc2)c(=O)n(Cc2ccccc2)c1)c1cc(Br)ccc1O	MPTP block 84 | Rh123 counter 72
CCC1=Nc2cc(C(=O)N3CCC4(CC3)OCCO4)ccc2Sc2ccc(Br)cc21	TMEM16A inh 100 | TMEM16A reconf inactive | TMEM16A Ca cntr inactive | Parental YFP cnt inactive | ClC-1 inh inactive
CC1([N+](=O)[O-])COP(=O)(Nc2cccc(Cl)c2)OC1 (stereo unspecified)	none (no result: TMEM16A inh)
CCC(c1nnnn1Cc1ccccc1)N1CCC(n2c(=O)[nH]c3ccccc32)CC1 (stereo unspecified)	none (no result: ANO1 activ, TMEM16A inh, CRFBP-R2 block, CRFBP-R2 agonist, GRIN3A LBD mod)
CC[n+]1c(/C=C/C=C/c2ccc(N(C)C)cc2)sc2ccccc21	TMEM16A inh 25, MPTP block 134 | TMEM16A reconf 40% | TMEM16A Ca cntr inactive | Parental YFP cnt inactive | ClC-1 inh inactive | Rh123 counter 71
CCC(=NCCc1c[nH]c2ccccc12)c1c(O)n(C)c(=O)n(C)c1=O	TMEM16A inh 100, MPTP block 69.9 | TMEM16A reconf 19.0% | TMEM16A Ca cntr inactive | Parental YFP cnt inactive | ClC-1 inh inactive | Rh123 counter 58.6
CCCCn1c(NC(=O)c2ccco2)c(C(=O)OCC)c2nc3ccccc3nc21	none
O=C1NC(=O)N(c2ccccc2)C(=O)/C1=C/c1ccc(Sc2ccccc2)o1	MPTP block 51 | Rh123 counter 43
CCc1ccc2nc(N3CCC(C(=O)N4CCC5(CC4)OCCO5)CC3)sc2c1	TMEM16A inh 100 | TMEM16A reconf inactive | TMEM16A Ca cntr 21.0% | Parental YFP cnt inactive | ClC-1 inh inactive
COc1cc2c(cc1OC)C1C(=O)c3ccc4c(c3OC1CO2)CC(C(C)C)O4 (stereo unspecified)	MPTP block 103 (no result: TMEM16A inh) | Rh123 counter 88
Cc1ncc(CN2CCCC(C(=O)c3ccc(C(C)(C)C)cc3)C2)s1 (stereo unspecified)	MPTP block 75 | Rh123 counter 73
CCOc1ccc(-c2cc(C)[n+](CCO)c(-c3ccc(OCC)cc3)c2)cc1	none
O=C(NC1CCCCC1)Oc1cc2oc(=O)sc2cc1Cl	none
Cc1ccc2nc(N3CCC(C(=O)N4CCC5(CC4)OCCO5)CC3)sc2c1	none
CCCCCSc1cc(OC)c(CCNC)cc1OC	MPTP block 86 | Rh123 counter inactive | MPTP swell DR 5.3 | MPTP cs DR inactive
C=CCn1c(O)c(C(CC)=Nc2ccc(N(CC)CC)cc2)c(=O)[nH]c1=O	MPTP block 75 | Rh123 counter 29
